# T cruzi growth-1 = T. cruzi intracellular proliferation inhibitors, primary screen, cell-based, beta-gal Tulahuen parasites, NIH3T3 host, luminescence; actives 5.9% (n = 77,000); AID 624255, 2012; T. cruzi beta-gal in NIH3T3, GalScreen luminescence, 90 h; inhibition, % at 8.34 µM;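 active = mean inhibition above about 93%, with at least 55% of replicates each passing it, limit read from the data, passing the limit was not always enough; inconclusive = only one of those two conditions holds; inactive = neither condition holds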
# C diff HTS = C. difficile growth inhibitors, primary screen, HTS; Clostridium difficile clinical isolate growth, OD600, 24 h; active compounds read low; actives 0.25% (n = 86,000); AID 1259249, 2017; growth activity, negative = inhibition, % at 16 µg/mL (by protocol);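 active = mean growth activity at or below -80% and every replicate also at or below -80%; inconclusive = mean at or below -80% but some replicate above -80%; inactive = mean growth activity above -80%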;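 note: 0% = DMSO wells and -100% = levofloxacin 16 µg/mL wells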
# T cruzi growth-2 = T. cruzi intracellular proliferation inhibitors, confirmation, cell-based, NIH3T3 host, beta-gal parasite, luminescence, cherry-pick. shares compounds with T cruzi growth-1. T. cruzi beta-gal in NIH3T3, GalScreen luminescence, 90 h. inhibition, % at 8.35 µM. actives 72% (n = 5,600). AID 651739, 2012;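 active = mean replicate inhibition above about 95% and at least 55% of replicates individually reaching it, limit read from the data; inconclusive = only one of the two criteria is met; inactive = neither criterion is met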
# T cruzi growth-3 = inhibitors of intracellular T. cruzi replication, confirmation, NIH3T3 host cells, beta-gal parasites, cherry-pick, set 2; shares compounds with T cruzi growth-1; T. cruzi beta-gal in NIH3T3, GalScreen luminescence, 90 h; inhibition, % at 2.09 µM; actives 21% (n = 5,600); AID 651740, 2012;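 active = mean inhibition above about 95%, with at least 55% of replicates also reaching it, limit read from the data; inconclusive = meets just one of the two conditions; inactive = meets neither condition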;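 note: plate controls were neutral control median for no effect and positive control median for full effect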
# NIH3T3 tox = cytotoxicity in mouse NIH/3T3 fibroblasts, confirmation, cytotoxicity control for T. cruzi proliferation inhibitor project, cell-based, cherry-pick, single point; NIH/3T3 viability, CellTiter-Glo ATP luminescence, 90 h; actives 14% (n = 5,600); shares compounds with T cruzi growth-1; cytotoxicity (signal decrease), % at 8.35 µM;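 active = mean signal decrease across replicates above about 35% based on untreated-well scatter, with enough replicates individually passing, limit read from the data; inconclusive = no rule stated though some were filed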;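 note: 0% = median of neutral control wells and 100% = median of positive control wells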
# 3T3 cytotox 2 = NIH/3T3 fibroblast cytotoxicity, confirmation, cytotoxicity control, cell-based, cherry-pick, single point, set 2. actives 56% (n = 5,600). shares compounds with T cruzi growth-1. NIH/3T3 viability, CellTiter-Glo ATP luminescence, 90 h. inhibition, % at 24.9 µM. AID 651744, 2012;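 active = mean loss of cell viability signal at or above a set limit, and enough replicates individually reaching it; inconclusive = meets only the mean limit or only the replicate share; inactive = meets neither condition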;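 note: 0% = median of neutral control wells and 100% = median of positive control wells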
# Starred values were filed as active, the others as inactive; ? = inconclusive; . = no result shown; ! = not active in a repeat. The sample as a whole holds a higher share of hits than the screen did.
SMILES,T cruzi growth-1,C diff HTS,T cruzi growth-2,T cruzi growth-3,NIH3T3 tox,3T3 cytotox 2
CCC(=O)N1CC2(C1)CN(C(C)=O)[C@H](CO)c1[nH]c3cc(OC)ccc3c12,.,-3.4,.,.,.,.
C[C@@H]1CCCCO[C@@H](CN(C)Cc2ccc3c(c2)OCO3)[C@H](C)CN([C@@H](C)CO)C(=O)c2cc(NC(=O)c3ccncc3)ccc2O1,41.3,-4.5,.,.,.,.
COC(=O)[C@H](Cc1ccccc1)N1C(=O)O[C@@H](Cc2ccccc2)[C@H]1/C=C/C1CC1,.,16.9,.,.,.,.
C[C@@H]1CN([C@@H](C)CO)S(=O)(=O)c2ccc(-c3ccccc3)cc2O[C@H]1CN(C)C(=O)C1CC1,?,-3.5,78.0,29.3,38.3*,58.8*
Cc1ccc(S(=O)(=O)N(C)C[C@@H]2OCCCC[C@@H](C)Oc3ccc(NS(=O)(=O)c4ccc(Cl)cc4)cc3C(=O)N([C@H](C)CO)C[C@H]2C)cc1,76.9,3.4,.,.,.,.
O=C(Nc1cc(F)ccc1F)N1CC(=O)N2[C@H](C1)[C@H](c1ccc(-c3cccc(F)c3)cc1)[C@@H]2CO,.,5.2,.,.,.,.
COc1ccc(NC(=O)Nc2ccc3c(c2)C(=O)N([C@@H](C)CO)C[C@@H](C)[C@@H](CN(C)S(=O)(=O)c2ccc(OC)cc2)OCCCC[C@@H](C)O3)cc1,83.6,-5.8,.,.,.,.
O=C(C[C@@H]1CC[C@@H]2[C@H](COC[C@@H](O)CN2Cc2ccc3c(c2)OCO3)O1)Nc1ccc(-c2ccccc2)cc1,102.2*,63.5,97.1*,94.7,36.3*,50.8*
Cc1ccc(S(=O)(=O)Nc2ccc3c(c2)CC(=O)N([C@H](C)CO)C[C@H](C)[C@H](CN(C)C(=O)Nc2ccc4c(c2)OCO4)O3)cc1,9.7,-8.9,.,.,.,.
Cc1ccccc1S(=O)(=O)N1CC[C@@H]2[C@@H](CO)N(C)c3ccc(-c4ccccc4)cc3[C@@H]21,?,6.2,111.2*,107.9*,22.7,103.9*
COCC(=O)Nc1ccc2c(c1)[C@H]1C[C@H](CC(=O)O)O[C@H](CO)[C@H]1O2,.,-3.8,.,.,.,.
CN(C)CC#Cc1ccc([C@H]2[C@@H](CO)N3CCCCN(C(=O)CN(C)C)C[C@@H]23)cc1,-4.8,1.9,.,.,.,.
COc1cccc(-c2ccc3c(c2)O[C@H](CN(C)C(=O)C2CCC2)[C@@H](C)CN([C@@H](C)CO)S3(=O)=O)c1,76.7,-18.1,.,.,.,.
C[C@H]1CCCCO[C@H](CN(C)S(=O)(=O)c2ccc(Cl)cc2)[C@@H](C)CN([C@@H](C)CO)C(=O)c2cc(NC(=O)Cc3ccccc3)ccc2O1,112.0*,8.3,103.3*,84.3,1.0,-2.8
CCCNC(=O)N1[C@H](CO)[C@H](c2ccccc2)[C@@H]1C#N,20.8,-3.1,.,.,.,.
COc1ccc(S(=O)(=O)Nc2cccc3c2O[C@H](CN(C)Cc2ccc(-c4ccccc4)cc2)[C@H](C)CN([C@H](C)CO)C3=O)cc1,48.5,16.5,.,.,.,.
Cc1noc(C)c1S(=O)(=O)N(C)C[C@@H]1Oc2ccc(NC(=O)Nc3ccc(F)cc3)cc2CC(=O)N([C@H](C)CO)C[C@@H]1C,22.5,-4.0,.,.,.,.
Cc1noc(C)c1NC(=O)N(C)C[C@H]1Oc2ccc(NS(=O)(=O)c3c(C)noc3C)cc2CC(=O)N([C@H](C)CO)C[C@@H]1C,-12.4,-3.0,.,.,.,.
CCCC#Cc1ccc2c(c1)O[C@H](CN(C)Cc1ccccn1)[C@@H](C)CN([C@@H](C)CO)S2(=O)=O,?,-8.3,99.4*,?,22.1,103.3*
Cc1ccc(S(=O)(=O)N(C)C[C@@H]2Oc3ccc(NS(=O)(=O)c4ccc(F)cc4)cc3CC(=O)N([C@@H](C)CO)C[C@@H]2C)cc1,22.3,-3.2,.,.,.,.
CCCNC(=O)[C@H]1[C@H](CO)[C@H]2Cn3c(ccc(C4=CCCC4)c3=O)[C@@H]1N2Cc1ccncc1,98.7*,-6.3,41.1,28.8,10.1,9.7
OC[C@@H]1[C@H](c2ccc(C3=CCCC3)cc2)[C@@H]2CN(CCC(F)(F)F)CCCCN12,104.2*,11.9,?,48.5,21.2,104.7*
COCC(=O)Nc1ccc2c(c1)C(=O)N(C)[C@H]1CC[C@@H](CC(=O)NC3Cc4ccccc4C3)O[C@@H]1CO2,6.1,-1.7,.,.,.,.
CC(C)CC#Cc1ccc2c(c1)O[C@H](CN(C)Cc1ccncc1)[C@@H](C)CN([C@H](C)CO)S2(=O)=O,122.2*,10.9,103.7*,103.8*,30.4,104.8*
CC(C)CC#Cc1ccc2c(c1)O[C@H](CN(C)Cc1ccccc1)[C@@H](C)CN([C@H](C)CO)S2(=O)=O,105.9*,12.2,96.6*,88.7,-3.3,104.7*
SMILES,T cruzi growth-1,C diff HTS,T cruzi growth-2,T cruzi growth-3,NIH3T3 tox,3T3 cytotox 2
C[C@H](CO)N1C[C@H](C)[C@@H](CN(C)Cc2ccccc2)OCCCC[C@H](C)Oc2ccc(NS(=O)(=O)c3ccccc3)cc2C1=O,21.0,.,.,.,.,.
C[C@@H]1CN([C@H](C)CO)C(=O)c2cc(NS(=O)(=O)c3ccc(Cl)cc3)ccc2O[C@@H](C)CCCCO[C@H]1CN(C)Cc1ccc2c(c1)OCO2,106.0*!,.,97.3*,106.8*,19.8,103.6*
COc1ccccc1NC(=O)N1CC[C@H]2[C@@H]1c1cc(C#Cc3ccc(F)cc3)ccc1N(C)[C@H]2CO,108.2*,2.9,106.0*,116.1*,2.7,5.2
COc1cccc(NC(=O)N(C)C[C@@H]2Oc3ncc(/C=C/c4ccccc4)cc3C(=O)N([C@H](C)CO)C[C@H]2C)c1,.,-6.7,.,.,.,.
COc1ccc(S(=O)(=O)N(C)C[C@@H]2Oc3cc(C#CC4CC4)ccc3S(=O)(=O)N([C@@H](C)CO)C[C@H]2C)cc1,112.0*,8.6,102.2*,77.5,53.2*,40.2*
Cn1cnc(S(=O)(=O)N2CCCCN3[C@H](C2)[C@H](c2ccc(-c4ccc(F)cc4)cc2)[C@@H]3CO)c1,48.2,-1.9,.,.,.,.
COCC(=O)N1[C@H](CO)[C@@H]2c3ccccc3NC[C@@H]21,37.6,-7.0,.,.,.,.
C[C@H](CO)N1C[C@H](C)[C@H](CN(C)Cc2ccccc2)Oc2cc(Br)ccc2S1(=O)=O,89.5,6.1,.,.,.,.
C[C@@H]1CN([C@H](C)CO)C(=O)Cc2cc(NS(=O)(=O)c3ccccc3)ccc2O[C@@H]1CN(C)Cc1ccc(-c2ccccc2)cc1,67.1,2.8,.,.,.,.
COc1ccc(C#Cc2ccc([C@H]3[C@H]4CN(C(=O)Nc5cccc(F)c5)CCCCN4[C@H]3CO)cc2)cc1,113.1*,16.8,104.0*,84.8,1.3,15.0

# Source: PubChem
